12-LOX inh – Primary qHTS assay for inhibitors of human arachidonate 12S-lipoxygenase (ALOX12): Round 2; Polyunsaturated fatty acid lipoxygenase ALOX12 (Homo sapiens), P18054; purified 12hLO, xylenol orange hydroperoxide absorbance; Potency, µM (top dose mostly 108 µM), for inactives: at the top dose activity change, negative = inhibition, actives largely listed as inhibitors; hit rate 1.1% among 580,000; AID 1671190, 2021; also: % is scaled to controls: 0 for no effect and ±100 for the full control effect
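Hydroperoxide product was detected by ferrous iron/xylenol orange as the 573 to 405 nm absorbance ratio. Arachidonic acid at 40 uM (final) was turned over for 30 min at room temperature by 150 nM human 12hLO, pH 7.0 Hepes buffer, after 15 min compound preincubation.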
Glioma ERSR ind – qHTS for Inducers of the Endoplasmic Reticulum Stress Response (ERSR) in Human Glioma: qHTS. U87-MG GRP78 promoter luciferase reporter, 16 h. Potency, µM, for inactives: at the top dose activation, usual class: activators. hit rate 0.02% among 420,000. AID 602332, 2012; also: series mostly up to about 76 µM; % of control where 0% means no effect; nearly all actives have a fitted effect of over 35% in size
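Stably transfected U87-MG glioma cells carrying a GRP78-based luciferase sensor; 16 h compound incubation. Luminescence end-point read 10 min after Bright-Glo addition at room temperature.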
Sfp inh – qHTS Assay for Inhibitors of Bacillus subtilis Sfp phosphopantetheinyl transferase (PPTase); Biochemical Sfp PPTase activity, qHTS; Potency, µM, for inactives: largest response in the series, negative = inhibition, actives largely listed as inhibitors; hit rate 3.5% among 310,000;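 also: the enzyme is Sfp with the accession as filed and its product quenches rhodamine fluorescence; 0% = enzyme reaction without inhibitor and -100% = no enzyme wells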
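Compounds were incubated with enzyme (final 15 nM) for 15 min at room temperature before substrate addition started the reaction. Fluorescence at 525 nm excitation, 598 nm emission was recorded immediately and after 30 minutes.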
G9a inh – qHTS Assay for Inhibitors of Histone Lysine Methyltransferase G9a; G9a H3K9 monomethylation, AlphaScreen, 2 h; Potency, µM (titrated, usually from 102 µM), for the others: at the top dose activity, negative = inhibition, usual class: inhibitors; hit rate 8.8% among 350,000; also: % is scaled to controls: 0 for no effect and ±100 for the full control effect; nearly all actives have a fitted effect of over 75% in size
Target sequence (Q96KQ7 913-1193 limits assumed): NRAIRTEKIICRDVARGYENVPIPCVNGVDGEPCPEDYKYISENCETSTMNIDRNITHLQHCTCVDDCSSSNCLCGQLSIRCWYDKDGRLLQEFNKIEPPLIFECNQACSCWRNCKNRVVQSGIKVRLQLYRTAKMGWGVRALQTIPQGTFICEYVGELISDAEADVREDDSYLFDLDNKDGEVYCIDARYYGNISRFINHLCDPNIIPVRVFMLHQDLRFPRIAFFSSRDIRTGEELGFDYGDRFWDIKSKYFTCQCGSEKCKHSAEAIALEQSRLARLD
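Quantitative HTS format: methyltransferase activity on a biotin-tagged H3K9 peptide is measured by AlphaScreen, using a rabbit anti-monomethyl-H3K9 antibody with streptavidin donor and anti-IgG acceptor beads. Final levels are 20 nM enzyme, 500 nM peptide, 20 uM SAM; 2 h RT.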
VDR inhibitor – Inhibitors of the vitamin D receptor (VDR): qHTS; VDR-SRC2-3 peptide fluorescence polarization, 2 h; Potency, µM, for inactives: max response, negative = inhibition, most hits filed as inhibitors; hit rate 0.93% among 400,000; also: % is scaled to controls: 0 for no effect and ±100 for the full control effect
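VDR–SRC2-3 interaction, FP format. Cmpds 23 nl via pintool, brief spin, 2 h ambient incubation.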
An asterisk follows results filed as active; ? = inconclusive; / = not tested or not shown; ! = not active in a repeat; [ ] = another dose, or the depositor's remark. This excerpt belongs to a sample that is enriched for hits. Calls follow the shape of the dose curve; as a rule, active = well fitted curve in the direction sought with a large enough effect; inconclusive = small, poorly fitted or top-dose-only effect, or another doubt; inactive = no such curve, though single readings can be large; an effect the other way counts as inactive or inconclusive. Potency is read from the fitted curve at half-maximal effect.

SMILES	12-LOX inh	Glioma ERSR ind	Sfp inh	G9a inh	VDR inhibitor
COc1ccc(-c2cc(C(=O)Nc3ccc(Cl)cc3Cl)c3ccccc3n2)cc1OC	9%	-1%	35µM*	15%	-10%
Cc1coc(C)c1C(=O)CC1(O)C(=O)N(CCc2ccccc2)c2ccccc21 (configuration not stated)	40µM*	-3%	?	?	-14%
O=C(Nc1nnc2n1CCS2)c1ccccc1	-2%	-3%	/	4.5µM*	15%
O=C(Nn1cnnc1)c1ccc(Cl)cc1Cl	0%	/	/	/	/
O=C(CN1CCCN(S(=O)(=O)c2ccc(F)cc2)CC1)Nc1cccc(F)c1	-23%	-1%	-11%	32µM*	1%
CC(=O)N1CCC(N(CCN2CCOCC2)C(=S)Nc2ccc(C)cc2)CC1	-11%	-1%	50µM*	?	10%
CCOc1ccc(NC(=O)Nc2cccs2)cc1	-16%	-6%	56µM*	?	0%
C=CCn1c(N2CCN(Cc3cccc(Cl)c3)CC2)nc2c1c(=O)[nH]c(=O)n2C	5%	/	/	/	/
N#Cc1ccccc1CSc1nc2ccc(NC(=O)c3ccccc3C(=O)O)cc2s1	-42%	3%	-1%	?	-17%
O=C(/C=C/c1ccccn1)c1cc(Cl)cc(Cl)c1O	?	-5%	-4%	50µM*	-27%
Cc1nc(COc2ccccc2C(=O)Nc2nc(-c3ccccc3)cs2)no1	-22%	/	/	/	/
c1ccc(-c2csc(Nc3ccccn3)n2)cc1	?	1%	-15%	-7%	-4%
Cc1csc(NC(=O)c2[nH]c3c(c2C)C(=O)CC(C)(C)C3)n1	30%	/	/	/	/
CC1=C[C@@H](CNC(=O)NCc2ccccc2)[C@H](C(C)C)C[C@H]1CC(=O)N1CCN(C)CC1	1%	/	/	/	/
CC(=O)c1ccc(C(=O)Nc2nc3ccc(S(=O)(=O)N(C)C)cc3s2)cc1	8%	/	/	/	/
Cn1nccc1C(=O)NC(=S)Nc1sc2c(c1C#N)CCCCC2	0%	-2%	-17%	50µM*	-14%
CN(C(=O)c1cc(C(=O)N(C)c2ccccc2)cc([N+](=O)[O-])c1)c1ccccc1	-8%	-4%	-5%	16%[0.501 µM]	12%
O=C(c1ccc(Br)cc1)N1CCN(Cc2ccccc2)CC1	-27%	-3%	8%	-5%[0.501 µM]	1%
CCN(CC)CCN1C(=O)C(=O)/C(=C(/O)c2ccc3c(c2)CC(C)O3)C1c1ccc(OC)cc1 (configuration not stated)	?	-1%	22%	50µM*	-3%
Nc1nn(-c2ccccc2)c(N)c1N=Nc1ccccc1	-21%	0%	-5%	?	0%
Cc1nc(Nc2cccc(Cl)c2)c2oc3ccccc3c2n1	?	-1%	-26%	71µM*	-14%
COc1cc(-c2n[nH]c(=S)n2-c2ccccc2C(F)(F)F)cc(OC)c1OC	-9%	-3%	-18%	3.5µM*	-25%
CCCCN(CCCC)Cc1cc(=O)oc2ccc3ccccc3c12	35µM*	-4%	/	/	/
CC(C)COc1nc2ccccc2nc1C(C#N)C(=O)NCc1ccccc1 (configuration not stated)	-20%	/	/	/	/
CC(=O)NC(=S)Nc1ccc(NC(=S)NC(=O)/C=C/c2ccco2)cc1	9%	-3%	-23%	40µM*	-21%
SMILES	12-LOX inh	Glioma ERSR ind	Sfp inh	G9a inh	VDR inhibitor
O=C(c1ccc(F)cc1)c1ccccc1C(=O)N1CCN(C(=O)CCC2CCCC2)CC1	10%	/	/	/	/
COc1ccc(CN(C)CC(=O)Nc2cccc(S(N)(=O)=O)c2)c(OC)c1OC	0%	-3%	?	16µM*	-10%
COc1cc(OC)cc(C(=O)NC2CCN(c3cc(-c4ccc(F)cc4)[nH]n3)CC2)c1	11%	/	/	/	/
CCc1ccc(NC(=O)C(C)OC(=O)c2cccc(S(=O)(=O)N3CCc4ccccc4C3)c2)cc1 (configuration not stated)	-11%	0%	89µM*	7.9µM*	-4%
O=C(NCCc1ccccn1)[C@@H]1C[C@@H](c2ccc(F)cc2)N(CCOc2ccccc2)C1	-4%[176 µM]	/	/	/	/
CCOC(=O)N1CCC(NCCNC(=O)c2ccccc2Cl)CC1	?	-4%	4%	3.5µM*	-1%
Cc1ccc(OC(=O)N2CCC(Oc3ccc4c(cnn4CCC(=O)O)c3)CC2)cc1	9%[176 µM]	/	/	/	/
Cc1[nH]c2ccc(-c3n[nH]c(=S)n3-c3ccc(Br)cc3)cc2c1C	-20%	-1%	13%	-1%	-6%
Cc1ccc(S(=O)(=O)N(C)C)cc1NC(=O)c1cc(-c2ccco2)nc2ccccc12	/	-3%	-6%	40µM*	-20%
Cc1nc(/C(=N/O)C(N)=O)cs1	?	0%	56µM*	13µM*	-7%
CC(C)CCNC(=O)c1cccc2c1CCN2S(=O)(=O)c1ccccc1F	-17%	/	/	/	/
O=C(NC(=O)c1csnn1)Nc1ccccc1Cl	?	-1%	3%	89µM*	-21%
Nc1ccc(SCc2cccnc2)cc1	?	0%	-8%	45µM*	-6%
CC(=O)[C@@H]1[C@@H](C(=O)c2ccc(F)cc2)[C@]2(C(=O)Nc3ccccc32)[C@H]2C=Cc3cc(F)ccc3N12	?	0%	20µM*	?	1%
CCCCOCC1CN(CCCC)S(=O)(=O)c2c(cccc2N2CCCC2)O1 (configuration not stated)	2%	/	/	/	/
O=C(CSc1nc2cc(Cl)ccc2s1)NC(=O)NCc1ccco1	?	-3%	89µM*	-5%[59 µM]	8%
Cc1ccc2nc(/C(C#N)=C/c3ccc(-c4cccc([N+](=O)[O-])c4)o3)[nH]c2c1	-28%	-5%	-16%	7.9µM*	-3%
CCOC(=O)C1=C(c2ccccc2)NC(=O)NC1c1cc(Cl)c(O)c(OC)c1 (configuration not stated)	?	-3%	-4%	-33%	2%
Cc1noc(C)c1-c1cc(-c2cccc(CO)c2)cn2cncc12	19%[176 µM]	/	/	/	/
Cc1c(CN(C)CCc2ccccc2)c(=O)n(-c2ccccc2)n1C	?	-6%	10%	4µM*	-2%
O=C(CCc1nc2ccccc2o1)NC1CCCCC1	-1%	/	/	/	/
C=CCCC(=O)Nc1nc(C)c(-c2csc(Nc3ccccc3OC)n2)s1	-25%	-3%	6%	25µM*	-6%
CC(C)CN(CC(C)C)C[C@H]1O[C@H](Cc2cc(COc3ccccc3)on2)CC[C@@H]1O	38%[176 µM]	/	/	/	/
COc1ccc(CN2CCC(N(CCc3ccccc3)Cc3ccccc3)CC2)c(OC)c1	?	-9%	40µM*	?	-22%
CCc1ccc(N(CC)C(=O)c2sc3nc4n(c(=O)c3c2C)CCCC4)cc1	?	-1%	/	16µM*	4%
CC(=O)c1cccc(Nc2nc(-c3sc(N)nc3C)cs2)c1	-2%	-2%	-7%	79µM*	?

Source: PubChem BioAssay (National Center for Advancing Translational Sciences (NCATS))
